# Reference: PubChem BioAssay AID525 (The Scripps Research Institute Molecular Screening Center, 2006)
# Among all 65,000 compounds or so, about 360 (0.55%) were called active. For the sample, actives were picked, then their nearest neighbours and some compounds at random. Unmarked numbers belong to inactive results.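 How the source made its calls: active means inhibition above the mean inhibition of all tested compounds plus 3 SD (cut at about 48% in these data); inactive means the rest.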
# Molecular target: Steroidogenic factor 1 (Homo sapiens) (UniProt Q13285)
# Test: inhibitors of human SF-1, primary screen, cell-based, CHO-K1, Gal4-SF-1 LBD, luciferase luminescence (AID 525);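 further: 0% = SF-1 transfected cells with DMSO and 100% = mock-transfected cells lacking SF-1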
# Conditions: CHO-K1 Gal4-SF-1 LBD luciferase reporter; at 10 µM; stronger effect = higher value
# Sequence of Steroidogenic factor 1 (Homo sapiens) (Q13285 whole entry, looked up, the tested form may be a part): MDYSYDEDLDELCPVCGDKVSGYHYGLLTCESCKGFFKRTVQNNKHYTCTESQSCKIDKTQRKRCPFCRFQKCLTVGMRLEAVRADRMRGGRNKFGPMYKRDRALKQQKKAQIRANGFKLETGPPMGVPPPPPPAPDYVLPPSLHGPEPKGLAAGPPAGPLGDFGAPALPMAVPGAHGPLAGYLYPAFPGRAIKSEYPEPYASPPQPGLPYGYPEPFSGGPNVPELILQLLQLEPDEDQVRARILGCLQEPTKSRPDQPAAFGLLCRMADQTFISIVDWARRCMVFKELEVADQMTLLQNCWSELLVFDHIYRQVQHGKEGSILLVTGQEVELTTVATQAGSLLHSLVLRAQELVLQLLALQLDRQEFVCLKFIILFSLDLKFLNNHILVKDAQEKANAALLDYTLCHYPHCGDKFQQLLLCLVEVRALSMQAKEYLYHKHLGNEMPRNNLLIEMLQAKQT
row,Structure (SMILES),inhibition
1,Cc1noc(NS(=O)(=O)c2ccc(N3CC(O)=C(c4ccccc4)C3=N)cc2)c1C,10.1%
2,COc1ccc(OC)c(Nc2nc(-c3ccc(O)c(O)c3)cs2)c1,85.3% (active)
3,Cc1ccc(N2C(=O)c3ccccc3C2(O)c2ncc[nH]2)cc1 (centres undefined),-6.1%
4,c1c2c(cc3sc(N4CCCCC4)nc13)OCCO2,71.4% (active)
5,C/C(=C\c1ccco1)C1Nc2cccc3cccc(c23)N1,1.5%
6,CC12CN(Cc3ccccc3)CC(C)(CN(Cc3ccccc3)C1)C2=NO,25.5%
7,CCCCOC(=O)c1[nH]c(C)c(C(=O)OC)c1C,-77.7%
8,CC1CCCN(Cc2nc3c(c(=O)n(C)c(=O)n3C)n2CC(=O)c2ccccc2)C1 (centres undefined),-26.7%
9,O=C(OC1CCOC1=O)c1ccc(-c2nc3ccccc3s2)s1 (centres undefined),59.9% (active)
10,CCOc1ccccc1-n1c(SCC(=O)NCc2ccco2)nnc1-c1ccncc1,6.1%
11,CN(c1ccc(C(=O)NCCC2=CCCCC2)cc1)S(C)(=O)=O,-55.4%
12,C[N+]1(CCNC(=O)/C=N/O)CCCCC1,3.2%
13,O=C(COc1ncnc2ccccc12)NC(=O)NCc1ccccc1,2.4%
14,CCCOC(=O)Nc1ccccc1C(N)=O,-2.2%
15,O=C(Nc1cccc(Cl)c1)OCc1ccccn1,-33.6%
16,N#CCCN1CCN(S(=O)(=O)c2ccc(S(=O)(=O)N3CCCC3)cc2)CC1,18%
17,Cc1ccc(-n2c(SCC(=O)Nc3ccc4c(c3)OCO4)nnc2-c2ccoc2C)cc1,1%
18,COc1ccc(N2CCN(C(=O)CSc3ncnc4c3cnn4-c3ccc(OC)cc3)CC2)cc1,-9%
19,O=C(Oc1ccc(-c2nc(-c3ccccn3)no2)cc1)c1ccccc1,49.6% (active)
20,O=C(CN1C(=O)C2C3C=CC(C3)C2C1=O)NCC1COc2ccccc2O1 (centres undefined),-7.1%
21,COCc1cc(C)nc(SCC(=O)Nc2cccc(C)c2)c1C#N,2.8%
22,CCOC(=O)N1CCC(Nc2c(NCCN3CCN(c4cccc(Cl)c4)CC3)c(=O)c2=O)CC1,-1.7%

row,Structure (SMILES),inhibition
1,CCN(CC)c1ccc(C(=O)OCC(=O)c2ccco2)cc1,-53.6%
2,CCOC(=O)c1sc(N(Cc2ccccc2)C(=O)CN2C(=O)CN(C)C2=O)nc1C,3.4%
3,CCCCOc1ccc(-c2nnc(-c3ccco3)o2)cc1,-23.7%
4,C=CCNC(=O)CCCOc1cccc(C)c1,-11.2%
5,Cn1nnc2cc(C(=O)NCCC3=CCCCC3)ccc21,-49.9%
6,COCCN(CC(=O)Nc1ccccc1C)S(=O)(=O)c1ccc(S(=O)(=O)N2CCCC2)cc1,0.4%
7,CCOc1ccccc1NC(=O)CCc1ccc(C)o1,14.7%
8,Cc1[nH]c2ccc(S(N)(=O)=O)cc2c1C,-22.2%
9,COc1ccc(CC(=O)Nc2ccc(-c3nnc(-c4ccccc4)o3)cc2)cc1,59.5% (active)
10,CCCCOc1ccc(-c2ncc(C(=O)OCC)c(N)n2)cc1,-49.8%
11,COCc1[nH]nc2c1C(C1C=CCCC1)C(C#N)=C(N)O2 (centres undefined),-8%
12,COc1cccc(OC)c1C(=O)Nc1nnc(C(C)C)s1,5.1%
13,Cc1cccc(-c2noc(-c3ccc(F)cc3)n2)c1,-77.6%
14,Brc1cccc(-c2nnc3n2CCC3)c1,3.8%
15,CCOc1cccc(C(=O)Nc2cccnc2)c1,-6.7%
16,Nc1ccc(-c2nnc(-c3ccc(-c4ccccc4)cc3)o2)cc1,-55.2%
17,O=C(CN1C(=O)COc2ccccc21)NCCN1CCc2ccccc2C1,1.3%
18,CC(=O)c1cc(C#N)c(SCC(=O)C(C)(C)C)nc1C,-57.1%
19,Cc1noc(COc2ccccc2OCC(O)CNC(C)(C)C)n1 (centres undefined),0.5%
20,CC(C)Cc1cc(C(=O)NCCc2ccccc2)no1,-80.7%
21,COC(=O)Cn1cc(C(=O)c2cccs2)c2ccccc21,2.8%
22,C=CCn1c(=O)c2ccccc2n2c(SCC(=O)N3CCCc4ccccc43)nnc12,8.4%

row,Structure (SMILES),inhibition
1,COc1ccc(OCc2ccc(-c3nc4ccccc4c(=O)n3N)o2)cc1,-59%
2,O=C(CSc1nnc(-c2c[nH]c3ccccc23)n1-c1ccc(F)cc1)NCc1ccco1,-15.6%
3,CCOc1cc(S(=O)(=O)NC2CC(C)(C)NC(C)(C)C2)ccc1F,-4.6%
4,CC(C)(C)n1nc2c(c1NC(=O)c1ccc(S(=O)(=O)N3CCCC3)cc1)CS(=O)C2 (centres undefined),6.6%
5,COc1ccc(CCN2CNc3c(c(=O)n(C)c(=O)n3C)C2)cc1OC,-1.5%
6,Cc1csc(NC(=O)C2CCCN2C(=O)OCC(C)C)n1 (centres undefined),5.9%
7,CCOC(=O)CCC(=O)OCC(=O)NC(C)C1CC2CCC1C2 (centres undefined),0.5%
8,O=C(c1cccc(C(=O)N2CCN(c3ccc(F)cc3)CC2)c1)N1CCN(c2ccc(F)cc2)CC1,6.4%
9,CCCCCN(C(=O)NC(=O)Nc1ccccc1OC)S(C)(=O)=O,-5.9%
10,O=C(Nc1ccccc1F)c1cc(S(=O)(=O)N2CCCCC2)cs1,4.9%
11,O=C(NCCN1C(=O)C2C3C=CC(C3)C2C1=O)Nc1ccccn1 (centres undefined),-7.6%
12,Fc1ccc2[nH]c3c(N4CCN(Cc5ccc6c(c5)OCO6)CC4)ncnc3c2c1,83.3% (active)
13,NC(=O)C1CC=CCC1C(=O)OCC(Cl)=C(Cl)Cl (centres undefined),38.2%
14,Cc1cc(/C=N/n2cnnc2)c(C)n1-c1ccc2ncccc2c1,2.6%
15,CC1CSc2nnc(CCc3ccccc3)n21 (centres undefined),3.6%
16,CCNC(=O)CCc1nc(-c2ccc(C(C)(C)C)cc2)no1,86.4% (active)
17,COc1ccc(-c2noc(-c3cccc(OC)c3OC)n2)cc1OC,-100%
18,O=S(=O)(c1cccs1)N1CCc2ccccc2C1,12.2%
19,COC(=O)c1sc(NC(=O)c2ccc(OC)cc2OC)nc1C,57.8% (active)
20,CCC(=O)Nc1ccc2c(c1)nc(CCN1CCN(C)CC1)n2C,2.6%
